High-throughput results (PubChem)
An excerpt weighted towards active compounds, which were near 10% of everything screened.
G9a block: qHTS Assay for Inhibitors of Histone Lysine Methyltransferase G9a | 8.8% of 350,000 active | Potency, µM (top dose mostly 102 µM), for the others: at the highest dose activity, negative = inhibition, hits mostly inhibitors | AID 504332, 2011 | Histone-lysine N-methyltransferase EHMT2 (Homo sapiens), Q96KQ7 | G9a H3K9 monomethylation, AlphaScreen, 2 h; note: % is set by controls: 0 for no effect and ±100 for the full control effect; nearly all actives have a fitted effect of over 75% in size
Target sequence (Q96KQ7 913-1193 limits assumed): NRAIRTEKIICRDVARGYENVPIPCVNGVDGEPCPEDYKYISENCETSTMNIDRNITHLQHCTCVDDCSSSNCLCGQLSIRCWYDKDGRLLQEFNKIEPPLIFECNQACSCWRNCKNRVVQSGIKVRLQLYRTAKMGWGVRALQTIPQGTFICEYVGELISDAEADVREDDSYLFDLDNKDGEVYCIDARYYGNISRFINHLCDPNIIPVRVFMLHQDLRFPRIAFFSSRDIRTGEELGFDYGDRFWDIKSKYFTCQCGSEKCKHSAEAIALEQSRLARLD
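G9a (20 nM) was preincubated 15 min with compound, then reacted 2 h at room temperature with 500 nM biotin-H3K9 peptide and 20 µM SAM. Monomethyl-H3K9 detected by AlphaScreen using anti-H3K9me1 antibody.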
GLS inhibitor: qHTS for Inhibitors of Glutaminase (GLS). GLS enzymatic activity, qHTS titration. Potency, µM (top dose mostly 45.5 µM), without a hit: at the highest dose activity change, negative = inhibition, hits mostly inhibitors. 0.21% of 410,000 active. AID 624170, 2012; note: % is set by controls: 0 for no effect and ±100 for the full control effect
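hKGA in 45 mM KH2PO4 pH 8.2, 0.02% Tween-20 with pin-transferred compounds; 1 mM L-glutamine (stock) plus glutamate oxidase/HRP/Amplex Red coupling added. Fluorescence read initially and after 30 min at RT.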
JMJD2A Tudor inh: qHTS Assay for Inhibitors of JMJD2A-Tudor Domain | Lysine-specific demethylase 4A (Homo sapiens), O75164 | AlphaScreen JMJD2A-Tudor / H3K4me3 peptide binding | Potency, µM (highest dose often 114 µM), for the others: top-dose activity change, negative = inhibition, hits mostly inhibitors | 4.4% of 390,000 active | AID 504339, 2011; note: % is set by controls: 0 for no effect and ±100 for the full control effect; nearly all actives have a fitted effect of over 50% in size
L3MBTL1 inh: qHTS Assay for the Inhibitors of L3MBTL1. 0.66% of 230,000 active. Lethal(3)malignant brain tumor-like protein 1 (Homo sapiens), Q9Y468. AID 485360, 2010. Potency, µM (doses to about 57.1 µM), for the others: at the highest dose activity, negative = inhibition, usual class: inhibitors. AlphaScreen L3MBTL1–H3K9me1 peptide binding; note: % is set by controls: 0 for no effect and ±100 for the full control effect; nearly all actives have a fitted effect of over 60% in size
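AlphaScreen proximity signal between nickel-chelate acceptor and streptavidin donor beads (final 10 ug/mL) reports binding of 50 nM L3MBTL1 to 75 nM biotin-H3 K9me1 peptide; complex incubated with compounds 30 min at room temperature; cefsulodin titration as control.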
BAZ2B inh: qHTS Assay for Inhibitors of BAZ2B. Bromodomain adjacent to zinc finger domain protein 2B (Homo sapiens), Q9UIF8. AlphaScreen BAZ2B-H3K14Ac peptide displacement. Potency, µM (highest dose often 114 µM), without a hit: at the highest dose activity change, negative = inhibition, usual class: inhibitors. 4.4% of 360,000 active; note: % is set by controls: 0 for no effect and ±100 for the full control effect; nearly all actives have a fitted effect of over 60% in size
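Inhibition is scored as reduced AlphaScreen emission. The BAZ2B/b-H3(5-23)K14Ac complex (50 nM each) in PBS pH 7.4, 0.01% Tween-20 meets compound (up to 110 uM) for 30 min at RT before bead addition.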
HP1b chromo inh: HTS for Inhibitors of HP1-beta Chromodomain Interactions with Methylated Histone Tails; Potency, µM (titrated, usually from 114 µM), inactives show at the highest dose activity change, negative = inhibition, hits mostly inhibitors; AID 540317, 2011; AlphaScreen HP1-beta / biotin-H3K9me3 peptide binding; 0.56% of 390,000 active; note: nearly all actives have a fitted effect of over 70% in size
Target sequence (P83916 whole entry, looked up): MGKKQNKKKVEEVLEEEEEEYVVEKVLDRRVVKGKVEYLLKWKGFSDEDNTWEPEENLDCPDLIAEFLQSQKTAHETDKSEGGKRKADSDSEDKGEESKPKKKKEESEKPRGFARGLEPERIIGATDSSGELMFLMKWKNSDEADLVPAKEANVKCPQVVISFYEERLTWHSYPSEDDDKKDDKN
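Compound inhibition of the preformed complex between 50 nM HP1-beta and 50 nM biotinylated H3K9me3 peptide was read by AlphaScreen. Buffer was PBS pH 7.4 with 0.01% Tween-20. Incubations ran 30 min at room temperature, with 10 ug/mL donor/acceptor beads.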
The depositor's hits bear a star; ? = inconclusive; · = not tested or not shown; ! = not confirmed by another sample; [ ] = another dose, or the depositor's remark. Calls come from the whole dose curve; as a rule, active = well fitted curve in the direction sought with a large enough effect; inconclusive = small, poorly fitted or top-dose-only effect, or another doubt; inactive = no such curve, though single readings can be large; an effect the other way counts as inactive or inconclusive. Potency is the fitted concentration of half-maximal effect.

SMILES	G9a block	GLS inhibitor	JMJD2A Tudor inh	L3MBTL1 inh	BAZ2B inh	HP1b chromo inh
O=C(N=Nc1c(O)[nH]c2ccccc12)c1cccc(S(=O)(=O)Nc2ccccc2Cl)c1	9.1%[59 µM]	-0.3%	28.2µM*	-19.8%	?	-8.8%
Cc1c(Cl)cccc1NC(=O)c1ncn(-c2ccccc2)n1	5.4%[59 µM]	7.7%	-11.0%	·	5.3%	15.7%
Cc1c(C(=O)NC(C)c2ccccc2)sc2ncnc(N(C)C3CCCCC3)c12 (stereo not given)	5.8%[59 µM]	0.3%	-17.3%	·	-2.5%	25.0%
CCc1nc(C)cn1S(=O)(=O)c1cc(C)c(OC)cc1C	50.1µM*	4.8%	-2.8%	·	-2.8%	39.4%
Cc1cc[n+](-c2nc([O-])sc2/C=N/Nc2ccc([N+](=O)[O-])cc2)cc1	44.7µM*	8.4%	-32.6%	·	?	-20.7%
O=C(Nc1c(F)cc(F)cc1Br)c1cc(S(=O)(=O)N2CCN(c3ccccn3)CC2)ccc1F	50.1µM*	-1.5%	?	-1.0%	?	27.8%
CCOC(=O)Cc1nnc(NC(=O)c2ncn[nH]2)s1	?	0.9%	2µM*	·	8.91µM*	14.1%
O=C(c1ccncc1)N1CCC2(CCCN(c3ccncc3)C2)CC1	3.7%[12.7 µM]	·	·	·	·	·
Cc1cccc(OCC(=O)NNC(=O)CCCCC(=O)NNC(=O)COc2cccc(C)c2)c1	-2.0%	9.2%	0.6%	·	2.8%	37.3%
O=C(CN1C(=O)NC(Cc2ccccc2)C1=O)Nc1ccccc1F (stereo not given)	19.4%[12.7 µM]	1.7%	-4.1%	3.9%	1.7%	58.9%
COc1ccccc1Cn1c(=S)[nH]c2cc(C(=O)NCCCN3CCOCC3)ccc2c1=O	35.5µM*	?	-23.0%	·	-36.1%	39.1%
Cn1c(SCC(=O)N2CCCc3ccccc32)ncc(C(=O)Nc2ccccc2)c1=O	1.8%[59 µM]	5.2%	0.0%	·	3.1%	57.1%
C=CCc1ccc(OCC(O)CN2CCN(c3ccccc3)CC2)c(OC)c1 (stereo not given)	44.7µM*	26.6%	?	·	?	30.2%
Cc1ccc(S(=O)(=O)N/N=C2/CC(c3ccccc3)Oc3ccccc32)cc1[N+](=O)[O-] (stereo not given)	39.8µM*	23.2%	-30.2%	·	?	-12.1%
CCn1c(CNC(=O)c2ccc(OC)cc2)nnc1SCC(=O)Nc1ccc(C)cc1	3.6%[59 µM]	-12.5%	-16.8%	·	-5.2%	20.3%
O=C(CCc1nc2ccccc2[nH]1)NCc1ccc2c(c1)OCO2	-127.0%	-1.6%	9.7%	24.7%	2.5%	40.5%
COc1ccc(CC(=O)N(C)CC(=O)Nc2ccccc2SC)cc1	-3.9%[59 µM]	?	28.2µM*	·	2.1%	-5.5%
COc1cc(C2C(C(=O)c3ccc(C)o3)=C(O)C(=O)N2c2cc(C)on2)cc(OC)c1OC (stereo not given)	0.1%[59 µM]	6.3%	-1.7%	9.1%	6.3%	30.4%
Cc1ccc(S(=O)(=O)N(CC(=O)N2CCc3ccccc3C2)c2ccc(C)c(C)c2)cc1	-19.8%[59 µM]	-13.0%	-21.9%	·	-14.9%	27.7%
O=C(c1nnsc1S(=O)(=O)c1ccc(Cl)cc1)N1CCOCC1	50.1µM*	-0.3%	-15.0%	-2.9%	-23.4%	23.1%
COc1ccc(NC(=O)CSC2=Nc3ccccc3C3=NC(Cc4ccccc4)C(=O)N23)cc1Cl (stereo not given)	-4.9%[59 µM]	-20.9%	-21.5%	·	-10.2%	-0.4%
CC(C)(C)OC(=O)N1CCC(c2c(C(=O)NCc3cccs3)cnn2-c2cccc(F)c2)CC1	-21.9%[59 µM]	-1.0%	-22.0%	·	6.1%[57.1 µM]	21.1%
Cc1cc(/C=C2/C(=N)N3C(=NC2=O)SN=C3S(C)(=O)=O)c(C)n1-c1ccc(F)cc1	39.8µM*	11.9%	-24.2%	·	·	16.0%
COc1cccc(-c2ccc3c(N)c(C(=O)Nc4ccccc4C)sc3n2)c1	-25.2%[59 µM]	2.3%	42.9%	·	55.3%	113.8%
COc1ccc(-c2ccc3c(N)c(C(=O)c4cccc(OC)c4)sc3n2)cc1	50.1µM*	3.0%	-9.0%	·	-18.0%	68.6%
SMILES	G9a block	GLS inhibitor	JMJD2A Tudor inh	L3MBTL1 inh	BAZ2B inh	HP1b chromo inh
O=C(/C=C/c1ccco1)c1cccnc1	39.8µM*	?	?	·	-33.2%	0.1%
COc1ccc(-c2nc(-c3ccccc3)nc(Cl)c2C#N)cc1	?	11.9%	?	13.2%	4.4%	30.3%
COC(=O)c1ccc2c(=O)n(CCN3CCOCC3)c(=S)[nH]c2c1	-47.5%[12.7 µM]	12.8%	56.2µM*	6.1%[11.4 µM]	-0.8%	18.0%
CC1(c2ccc(Cl)cc2)NC(=O)N(CC(=O)NCCC2=CCCCC2)C1=O (stereo not given)	0.891µM*	-3.1%	2.0%	-2.4%	-0.2%	53.6%
Cc1ccc(-n2c(=O)c3sccc3n(CC(=O)NCc3ccco3)c2=O)cc1	79.4µM*	0.3%	-12.2%	-6.8%	14.1%	19.8%
Cc1ccc(-c2cc(C(=O)O)c3cc(Br)ccc3n2)s1	39.8µM*!	0.9%	-18.1%	·	?	15.1%
CC(Sc1nc(NCc2ccccc2)nc(N(C)C)n1)C(=O)Nc1ccccc1 (stereo not given)	·	3.5%	-12.2%	-2.5%	-25.5%	47.1%
CCc1cccc(NC(=O)c2ccc(CNS(=O)(=O)c3ccc4c(c3)C(C)(C)C(=O)N4C)cc2)c1	-3.3%[59 µM]	1.9%	5.1%	·	-3.8%	25.3%
CCC(=O)N1c2ccc(S(=O)(=O)CCC(=O)NCc3ccc4c(c3)OCO4)cc2CC1C (stereo not given)	11.6%[0.501 µM]	20.2%	50.1µM*	-1.8%	-6.2%	-5.3%
CCOCCCNC(=S)Nc1ccc(S(N)(=O)=O)cc1	28.2µM*	6.4%	-3.5%	7.2%	-24.3%	33.0%
Cc1ccc(C(=O)Cn2c3c(sc2=N)CCCC3)cc1	-41.0%[59 µM]	·	·	·	·	·
O=C(O)C(Cc1c[nH]c2ccccc12)N1C(=O)C2C3c4ccccc4C(c4ccccc43)[C@@H]2C1=O (stereo not given in full)	50.1µM*	6.5%	-21.1%	-6.6%	-27.4%	9.7%
CN(C)CCN(C(=O)c1ccc(N2C(=O)CCC2=O)cc1)c1nc2cc3c(cc2s1)OCCO3	31.6µM*	·	·	·	?	·
O=C(NNc1nc2cc3c(cc2s1)OCCO3)c1ccc(F)cc1	50.1µM*	-20.3%	-13.9%	-3.8%	-9.1%	23.1%
CCOC(=O)C(C)Sc1nc(-c2ccco2)cc(C(F)(F)F)c1C#N (stereo not given)	39.8µM*	-1.1%	-10.0%	12.4%	19.2%	47.2%
CC1(C2(O)CCCCC2)NCCc2ccccc21 (stereo not given)	31.6µM*	-13.8%	0.891µM*	6.0%	35.5µM*	70.8µM*
COc1ccc(S(=O)(=O)N2CCN(Cc3cc(OC)c(O)c(OC)c3)CC2)cc1	7.08µM*	12.1%	22.4µM*	·	50.1µM*	?
